Consider 84 compounds from PubChem BioAssay AID1851 (National Center for Advancing Translational Sciences (NCATS), 2009).

As a reminder, the AC50 is the midpoint of the concentration-response curve, whichever way the signal moves.

Molecules are shown by their SMILES. Where “and” joins values, the source holds several entries; their conditions need not be identical. Equal entries are not always repeated. About 5,800 (36%) of roughly 16,000 compounds were called active. Another 23% or so got no clear call; they are omitted. Calls follow the shape of the dose curve; as a rule, active = well fitted curve in the direction sought with a large enough effect; inconclusive = small, poorly fitted or top-dose-only effect, or effect the other way; inactive = no such curve, though single readings can be large or run the other way. This is one part of the list. The source holds several records for some structures; these can differ, active in one and inactive in another.
% is scaled to controls: 0 for no effect and ±100 for the full control effect.

The target of the assay is Cytochrome P450 2C19 (Homo sapiens) (UniProt P33261). The assay is described as follows: Cytochrome panel assay with activity outcomes. The following applies: recombinant CYP, pro-luciferin dealkylation, luminescence, p450-cyp2c19; series mostly up to 57.1 µM.
Chain of Cytochrome P450 2C19 (Homo sapiens) (P33261 whole entry, looked up): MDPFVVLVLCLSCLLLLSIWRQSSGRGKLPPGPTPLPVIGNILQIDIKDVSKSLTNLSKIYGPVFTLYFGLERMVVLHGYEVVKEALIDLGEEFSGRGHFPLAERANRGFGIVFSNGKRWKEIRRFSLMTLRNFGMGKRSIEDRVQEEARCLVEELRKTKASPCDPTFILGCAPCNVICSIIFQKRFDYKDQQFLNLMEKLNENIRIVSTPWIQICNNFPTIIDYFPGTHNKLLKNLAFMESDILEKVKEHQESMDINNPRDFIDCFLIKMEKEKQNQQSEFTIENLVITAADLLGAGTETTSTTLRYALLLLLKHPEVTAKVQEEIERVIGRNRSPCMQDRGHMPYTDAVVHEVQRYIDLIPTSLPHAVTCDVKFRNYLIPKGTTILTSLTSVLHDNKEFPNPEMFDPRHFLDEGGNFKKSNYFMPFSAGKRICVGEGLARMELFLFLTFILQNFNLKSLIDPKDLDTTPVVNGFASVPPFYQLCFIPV
Consider `COc1cc2c(c(OC)c1OC)-c1ccc(O)c(=O)cc1[C@H](N)CC2`, for which the activity, negative = inhibition was -2.81% [at 25.6 µM] (inactive).

On to `CCCCN(CCCC)CCC(O)c1cc2c(Cl)cc(Cl)cc2c2cc(C(F)(F)F)ccc12` (centres undefined), for which the activity, negative = inhibition is 9.25% [at 25.6 µM] (inactive). Take `COc1ccccc1CN1CCCC2(CCN(C(=O)Oc3ccccc3)CC2)C1`: the AC50 result is “inactive”. With `c1csc(CN2CC3(CCNCC3)C2)n1`, the AC50 result is “inactive”. Consider `COc1cc(C=C(C#N)C#N)cc(O)c1O`, for which the AC50 entry is “inactive”. Consider `CN1CCCC2(CCN(C(=O)c3ccncc3)CC2)C1`, for which the AC50 result is “inactive”. `CCCCCC[C@H]1C(=O)O[C@H](C)[C@H](NC(=O)c2cccc(NC=O)c2O)C(=O)O[C@@H](C)[C@H]1OC(=O)CC(C)C`: the AC50 result is “inactive”.

Regarding `N#C/C(=C\c1ccc(O)c(O)c1)C(N)=S`, the AC50 result was “inactive and 25.1 µM (active)”. Regarding `CC[C@H]1CN2CCc3cc(OC)c(OC)cc3[C@H]2C[C@@H]1C[C@H]1NCCc2c1[nH]c1ccc(O)cc21`, the activity, negative = inhibition was 34.7% [at 11.4 µM] (inactive).

For the compound `Cc1ccc(C2CC(=O)C(C=NCCN3CCN(C(=O)Cc4ccccc4)CC3)=C(O)C2)cc1` (centres undefined), the concentration at half-maximal activity (AC50) was 3.16 µM (active).

Take `NC(N)=Nc1ccc2[nH]c3c(c2c1)C[C@]1(O)[C@@H]2Cc4ccc(O)c5c4[C@]1(CCN2CC1CC1)[C@H]3O5`: the AC50 entry was “inactive”. `c1cnc(N2CCC3(CCNCC3)CC2)nc1`: the AC50 result was “inactive”. In the case of `NC[C@@H](CC(=O)O)c1ccc(Cl)cc1`, the AC50 result is “inactive”.

With `COc1ccc(C(=O)NC2CC3CCCC(C2)N3CC(C)C)cc1OC` (centres undefined), the AC50 entry is “inactive”.

On to `NCCc1c[nH]c2ccc(C(N)=O)cc12`, for which the AC50 result is “inactive”.

In the case of `COCOc1ccc(Br)cc1C(=O)/C=C\c1ccc2c(c1)OCO2`, the AC50 was 0.0631 µM (active). Same read-out and setting: in the case of `CS(=N)(=O)CC[C@@H](N)C(=O)O` (some centres undefined) it was “inactive”; in that of `COc1ccc2[nH]cc(CCN)c2c1`, “inactive”. In the case of `COc1ccc2[nH]cc(C3=CCNCC3)c2c1`, the AC50 entry was “inactive”. `CN(C)Cc1c[nH]c2ccccc12`: the AC50 result was “inactive”. Take `CC(=O)O[C@H]1C[C@@H](O[C@@H]2[C@H](C)O[C@H](O[C@@H]3[C@H](C)O[C@H](O[C@@H]4CC[C@@]5(C)[C@@H](CC[C@]6(C)[C@]5(C)C[C@H](O)[C@]5(C)[C@@H](C7=CC(=O)OC7)CC[C@@]56O)C4)C[C@@H]3O)C[C@@H]2O)O[C@@H](C)[C@H]1O[C@H]1O[C@@H](CO)[C@@H](O)[C@@H](O)[C@@H]1O`: the activity, negative = inhibition is 15.7% [at 25.6 µM] (inactive). As for `C=C(C)[C@H]1CC[C@]2(C(=O)O)CC[C@]3(C)[C@@H](CC[C@H]4[C@@]5(C)CC[C@@H](O)C(C)(C)[C@@H]5CC[C@@]43C)[C@H]12`, the AC50 entry was “inactive”. For the compound `Oc1ccc2c3c1O[C@H]1c4[nH]c5ccccc5c4C[C@]4(O)[C@H](C2)N(CC2CC2)CC[C@@]314`, the AC50 was 10 µM (active). For the compound `CN1CCN(C(=O)O[C@@H]2c3nccnc3C(=O)N2c2ccc(Cl)cn2)CC1`, the AC50 is 15.8 µM (active).

With `O=C(O)C[C@H]1NCc2cc3ccccc3nc21`, the activity, negative = inhibition is 22.2% [at 11.4 µM] (inactive). `CC(=O)OCC(=O)[C@@H]1CC[C@H]2[C@H]3CC[C@H]4C[C@@H](O)CC[C@]4(C)[C@@H]3C(=O)C[C@@]12C`: the AC50 result is “inactive”. As for `COc1ccc(OC)c([C@H](O)[C@H](C)N)c1`, the AC50 result is “inactive”. On the same count and under the same terms, with `CC(NCc1ccc(Cl)cc1)C(O)c1ccccc1` (centres undefined) the figure was 0.355 µM (active); with `COc1ccc2[nH]cc(CCN(C)C)c2c1`, “inactive”; with `C1CCc2nnnn2CC1`, “inactive”.

Consider `C[N+]1([O-])[C@@H]2CC[C@H]1CC(OC(=O)[C@@H](CO)c1ccccc1)C2` (some centres undefined), for which the AC50 entry is “inactive”. Still for that read-out and setting: with `CO[C@@H]1CC=C2CCN3CCC4=C(CC(=O)OC4)[C@]23C1` the entry was “inactive”. Take `O=C(Oc1ccccc1)N1CCC2(CCN(Cc3nccs3)CC2)CC1`: the AC50 result was “inactive”. Still for that read-out and setting: in the case of `CC(=O)c1c(O)c(C)c(O)c(Cc2c(O)c3c(c(C(=O)/C=C\c4ccccc4)c2O)OC(C)(C)C=C3)c1O` it was “inactive”. Consider `CN1[C@@H]2CC[C@H]1CC(O)C2` (some centres undefined), for which the activity, negative = inhibition was 12.6% [at 25.6 µM] (inactive).

In the case of `Cc1cc2c(C(C)C)c(O)c(O)c(C=O)c2c(O)c1-c1c(C)cc2c(C(C)C)c(O)c(O)c(C=O)c2c1O`, the AC50 entry was “inactive”. Turning to `CC1=NN(c2ccccc2)C(=O)[C@@H]1N=Nc1ccc([As](=O)(O)O)c(O)c1`, the activity, negative = inhibition is 22.8% [at 11.4 µM] (inactive). With `CCN1C[C@@]2(COC)CC[C@H](OC)[C@]34[C@@H]1[C@]1(OCO[C@@]15C[C@@H](OC)C1C[C@H]3[C@H]5[C@@H]1OC)[C@H](O)[C@@H]24`, the activity, negative = inhibition was 8.77% [at 25.6 µM] (inactive).

Turning to `NC1=Nc2ccccc2Oc2ccccc21`, the AC50 result was “inactive”. Regarding `c1ccc2cc(CC3=NCCN3)ccc2c1`, the AC50 result was “inactive”. In the case of `C[C@@H]1O[C@H](O[C@@H]2CC[C@@]3(C=O)[C@H]4CC[C@@]5(C)[C@@H](C6=CC(=O)OC6)CC[C@@]5(O)[C@@H]4CC[C@]3(O)C2)C[C@H](O)[C@@H]1O`, the AC50 entry is “inactive”. Same read-out and setting: with `COC(=O)[C@@H]1[C@@H]2C[C@H]3c4[nH]c5cc(OC)ccc5c4CCN3C[C@@H]2C[C@H](OC(=O)/C=C\c2cc(OC)c(OC)c(OC)c2)[C@H]1OC` the entry was “inactive”; with `CCCN(CCC)[C@H]1CCc2c(F)ccc(O)c2C1`, “inactive”; with `COc1ccc(OCC(=O)Nc2ccc(Cl)cc2C(=O)c2ccccc2)cc1`, 1 µM (active). Regarding `NCCSC(c1ccccc1)c1ccccc1`, the AC50 is 1.26 µM (active). Regarding `NC(=O)c1ccc(-c2nc(-c3ccc4c(c3)OCO4)c(-c3ccccn3)[nH]2)cc1`, the half-maximal activity concentration (AC50) was 2.51 µM (active). Regarding `NC(N)=NS(=O)(=O)c1ccc(N)cc1`, the activity, negative = inhibition is -11.9% [at 25.6 µM] (inactive). For the compound `CN(C)C=C1C(=O)N(C2CCCCC2)C(=O)N(C2CCCCC2)C1=O`, the concentration at half-maximal activity (AC50) was 20 µM (active).

In the case of `O=C(Oc1ccc(S(=O)(=O)F)cc1F)c1ccccc1Cl`, the activity, negative = inhibition is 11.2% [at 11.4 µM] (inactive). For `NCCc1c[nH]c2ccc(O)cc12`, the AC50 entry was “inactive”. For the compound `NS(=O)(=O)c1cc([C@@]2(O)NC(=O)c3ccccc32)ccc1Cl`, the activity, negative = inhibition is 1.58% [at 25.6 µM] (inactive).

In the case of `CN1[C@@H](C[C@@H](O)c2ccccc2)CCC[C@@H]1C[C@H](O)c1ccccc1`, the activity, negative = inhibition is 35.4% [at 25.6 µM] (inactive).

As for `C[C@@]12CC[C@H](O)C[C@@H]1CC[C@H]1[C@H]2CC[C@@]2(C)[C@@H](C3=CC(=O)OC3)CC[C@]12O`, the AC50 result was “inactive”.

Regarding `CC[C@@]1(O)C(=O)OCc2c1cc1n(c2=O)Cc2cc3c(NC(=O)CN)cccc3nc2-1`, the activity, negative = inhibition is 11.8% [at 11.4 µM] (inactive).

Consider `CCN(CC)C1=NC(=[N+](CC)CC)c2ccccc21`, for which the AC50 result was “inactive”. Consider `Oc1cccc2cccnc12`, for which the activity, negative = inhibition was 31.2% [at 11.4 µM] (inactive).

`C[C@@H]1[C@@H](C)N1C[C@H](O)Cn1ccnc1[N+](=O)[O-]` (some centres undefined): the activity, negative = inhibition was 3.22% [at 11.4 µM] (inactive).

For the compound `N[C@H](CCCCCP(=O)(O)O)C(=O)O`, the AC50 result is “inactive”. Turning to `COc1ccc2c(c1)C13CCCC[C@@H]1C(C2)N(C)CC3` (some centres undefined), the activity, negative = inhibition is 21.6% [at 25.6 µM] (inactive). Take `Cc1ccc(C2(c3ccc(C)c(O)c3C)CCN(C)CC2)c(C)c1O`: the activity, negative = inhibition was 2.67% [at 11.4 µM] (inactive). For `NC(N)=Nc1ccc2[nH]c3c(c2c1)C[C@]1(O)[C@@H]2Cc4ccc(O)c5c4[C@]1(CCN2CC1CC1)[C@@H]3O5`, the AC50 result was “inactive”. Take `Fc1ccc(C(OCCN2CCN(C/C=C\c3ccccc3)CC2)c2ccc(F)cc2)cc1`: the half-maximal activity concentration (AC50) is 7.94 µM (active). Regarding `C=C(CC1(C(C)NP(=O)(c2ccccc2)c2ccccc2)CC1)c1ccccc1` (centres undefined), the AC50 is 10 µM (active). Turning to `C[N+]12CCC(CC1)[C@@H](OC(=O)C(O)(c1ccccc1)c1ccccc1)C2`, the AC50 entry is “inactive”.

Regarding `CN(C)CCC=C1c2ccccc2CCc2ccccc21`, the AC50 entry is “inactive”. On the same count and under the same terms, with `C[N+]1(C)[C@@H]2CC[C@H]1CC(OC(=O)[C@@H](CO)c1ccccc1)C2` (some centres undefined) the entry was “inactive”.

Turning to `C[N+](C)(C)CC#CCN1CCCC1=O`, the AC50 entry is “inactive”. `O=S1(=O)N(CCN2CC=C(c3c[nH]c4cc(F)ccc34)CC2)c2cccc3c2N1CCC3`: the AC50 was 6.31 µM (active). Regarding `CCN1C[C@]2(C)CC[C@@H](O)[C@]34[C@@H]5CC6[C@@H](OC)C[C@@](O)([C@H]5[C@@H]6O)[C@@H](C[C@@H]23)[C@H]14`, the AC50 result was “inactive”. Regarding `O=C(Cc1ccc(Cl)c(Cl)c1)N1CCCC[C@H]1CN1CCCC1`, the AC50 entry was “inactive and 6.31 µM (active)”.

With `C[N+]1(C)C2CC(OC(=O)C(CO)c3ccccc3)CC1[C@@H]1O[C@H]21` (some centres undefined), the AC50 result is “inactive”. On the same count and under the same terms, with `COc1cc2c3cc1Oc1cc(ccc1O)C[C@@H]1c4c(cc(OC)c(O)c4Oc4cccc(c4)C[C@H]3N(C)CC2)CC[N+]1(C)C` the entry was “inactive”. Regarding `c1ccc2c([C@@H]3CCN(CCN4CCOCC4)C3)c[nH]c2c1`, the activity, negative = inhibition is 23.2% [at 11.4 µM] (inactive). Take `CNC[C@H](O)c1ccc(OC(=O)C(C)(C)C)c(OC(=O)C(C)(C)C)c1`: the AC50 entry was “inactive”. Turning to `O=C(c1cc(-c2ccccc2)nc2ccccc12)N1CCC2(CC1)OCCO2`, the AC50 was 10 µM (active). Take `CCCN(CCC)[C@@H]1CCc2cccc(O)c2C1`: the AC50 entry is “inactive”.

As for `Cc1ncc([N+](=O)[O-])n1CCN=[N+]=[N-]`, the activity, negative = inhibition was 21.1% [at 11.4 µM] (inactive). As for `C/C(=N\OC(=O)NC(C)C)c1sc(-c2ccc(Cl)cc2)nc1C`, the AC50 was 5.01 µM (active).

Consider `O=C(CCCN1CCC(n2c(=O)[nH]c3ccccc32)CC1)c1ccc(F)cc1`, for which the AC50 entry is “inactive”. As to `O=C(C[n+]1ccc2ccccc2c1)c1ccc2ccc3ccccc3c2c1`, the activity, negative = inhibition was 1.57% [at 11.4 µM] (inactive).

As for `c1cncc([C@@H]2CCCCN2)c1`, the AC50 entry was “inactive and 2 µM (active)”. In the case of `N=C(N)SCc1ccc(Cl)c2ccccc12` (tested in a mixture with another compound), the activity, negative = inhibition was -27.8% [at 11.4 µM] (inactive) and -26.6% [at 11.4 µM] (inactive). On to `COc1ccc(C(=O)OC2C[C@H]3CC[C@@H](C2)N3C)cc1OC` (some centres undefined), for which the AC50 entry is “inactive”. With `O=C(COc1ccc2ccccc2c1)N1CCN(CC2CC3C=CC2C3)CC1` (centres undefined), the concentration at half-maximal activity (AC50) is 10 µM (active).
